Test results taken from PubChem BioAssay.
Activity calls are given as the source filed them.

Key:
[1] = optical density shifts of acrAB sulA E. coli – strain DRC41, OD650, 48 h, E. coli filamentation inducer project, primary screen (AID 1152); settings: higher = more signal, called active from +8 up or from −8 down;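 also: E. coli MC1000 strain DRC41 lacking acrAB efflux pump and sulA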
[2] = probe aLefty1 binding on compound microarray – biochemical, small-molecule microarray, 635/667 nm fluorescence, primary screen (AID 1153); settings: higher = more signal;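 also: score merges spot fluorescence with signal-to-noise ratio from the scanned slide images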
[3] = plasmodial surface anion channel blockers, osmotic lysis – cell-based, P. falciparum Indochina, OD700, 1 h, primary screen (AID 1154); settings: P. falciparum Indochina infected RBC osmotic lysis, higher = more signal, called active from +8 up or from −8 down
[4] = plasmodial surface anion channel blockers, osmotic lysis – cell-based, P. falciparum Indochina, OD700, 2 h, primary screen (AID 1155);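 also: lysis reports solute entry through the parasite surface anion channel PSAC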; settings: P. falciparum Indochina infected erythrocytes, higher = more signal, called active from +8 up or from −8 down
[5] = changes in parasitized red cell lysis, either direction – P. falciparum Indochina, OD700, 3 h, PSAC antagonist project, primary screen (AID 1156); settings: P. falciparum-infected erythrocytes, osmotic lysis, higher = more signal, called active from +8 up or from −8 down
[6] = plasmodial surface anion channel blockers, osmotic lysis – cell-based, P. falciparum Indochina, OD700, 18 h, primary screen (AID 1157); settings: P. falciparum Indochina infected erythrocytes, osmotic lysis OD700, 18 h; higher = more signal, called active from +8 up or from −8 down
[7] = S6 kinase pathway phospho-S6 level changes – cell-based, A549, cytoblot, luminescence, serum-stimulated, primary screen (AID 1158); settings: 5 h, higher = more signal;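 also: serum-stimulated A549 lung adenocarcinoma cells; signal is phosphorylated S6 detected by cytoblot immunostaining with HRP secondary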
[8] = target: NADPH oxidase 2 (Homo sapiens) (UniProt P04839); experiment: compounds shifting NOX2 Amplex Red fluorescence – cell-based, HEK293-NOX2, PMA-stimulated, NOX inhibitor project, primary screen (AID 1159); settings: 45 min, higher = more signal, called active from +8 up or from −8 down; also: test concentration not given here
Chain of NADPH oxidase 2 (Homo sapiens) (P04839 whole entry, looked up): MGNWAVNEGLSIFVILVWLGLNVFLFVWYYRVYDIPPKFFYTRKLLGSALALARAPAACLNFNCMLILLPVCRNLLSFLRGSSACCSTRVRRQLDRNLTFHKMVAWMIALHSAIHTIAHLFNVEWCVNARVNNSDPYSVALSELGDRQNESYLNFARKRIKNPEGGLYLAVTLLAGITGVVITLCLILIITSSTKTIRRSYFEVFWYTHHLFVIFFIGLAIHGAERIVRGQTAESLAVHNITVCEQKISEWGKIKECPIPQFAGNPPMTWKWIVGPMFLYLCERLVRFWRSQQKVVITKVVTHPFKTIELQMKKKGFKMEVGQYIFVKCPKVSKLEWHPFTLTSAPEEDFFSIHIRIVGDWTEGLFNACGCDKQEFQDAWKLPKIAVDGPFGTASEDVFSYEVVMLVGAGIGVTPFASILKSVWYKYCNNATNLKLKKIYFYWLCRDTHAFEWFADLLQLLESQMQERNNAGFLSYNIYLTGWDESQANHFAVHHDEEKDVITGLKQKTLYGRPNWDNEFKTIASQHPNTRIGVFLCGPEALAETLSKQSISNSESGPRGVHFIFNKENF

[9] = target: NADPH oxidase 4 (Homo sapiens) (UniProt Q9NPH5); experiment: compounds shifting NOX4 Amplex Red fluorescence – cell-based, HEK293-NOX4, tetracycline-induced, NOX inhibitor project, primary screen (AID 1160); settings: HEK293-NOX4, Amplex Red H2O2 fluorescence, 45 min; higher = more signal, called active from +8 up or from −8 down
Chain of NADPH oxidase 4 (Homo sapiens) (Q9NPH5 whole entry, looked up): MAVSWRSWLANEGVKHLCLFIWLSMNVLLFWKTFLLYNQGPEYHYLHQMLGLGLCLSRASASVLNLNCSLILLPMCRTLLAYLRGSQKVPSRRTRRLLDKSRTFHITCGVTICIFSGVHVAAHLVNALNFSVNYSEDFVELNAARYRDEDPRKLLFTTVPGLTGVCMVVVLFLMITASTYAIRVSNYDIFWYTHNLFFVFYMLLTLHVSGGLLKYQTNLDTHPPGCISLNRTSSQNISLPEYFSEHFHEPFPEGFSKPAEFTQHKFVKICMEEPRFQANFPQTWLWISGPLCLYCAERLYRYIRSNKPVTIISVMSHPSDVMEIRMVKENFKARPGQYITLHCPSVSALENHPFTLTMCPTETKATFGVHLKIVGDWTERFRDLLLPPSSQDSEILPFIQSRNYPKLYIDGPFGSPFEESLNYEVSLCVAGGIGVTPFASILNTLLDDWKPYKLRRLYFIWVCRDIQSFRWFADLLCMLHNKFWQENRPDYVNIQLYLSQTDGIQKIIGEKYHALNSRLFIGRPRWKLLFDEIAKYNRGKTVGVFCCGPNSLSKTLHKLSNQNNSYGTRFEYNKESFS

[10] = target: NADPH oxidase 5 (Homo sapiens) (UniProt Q96PH1); experiment: compounds shifting NOX5 Amplex Red fluorescence – cell-based, HEK293-NOX5, NOX inhibitor project, primary screen (AID 1161); settings: HEK293-NOX5, ionomycin, 45 min, higher = more signal
Chain of NADPH oxidase 5 (Homo sapiens) (Q96PH1 whole entry, looked up): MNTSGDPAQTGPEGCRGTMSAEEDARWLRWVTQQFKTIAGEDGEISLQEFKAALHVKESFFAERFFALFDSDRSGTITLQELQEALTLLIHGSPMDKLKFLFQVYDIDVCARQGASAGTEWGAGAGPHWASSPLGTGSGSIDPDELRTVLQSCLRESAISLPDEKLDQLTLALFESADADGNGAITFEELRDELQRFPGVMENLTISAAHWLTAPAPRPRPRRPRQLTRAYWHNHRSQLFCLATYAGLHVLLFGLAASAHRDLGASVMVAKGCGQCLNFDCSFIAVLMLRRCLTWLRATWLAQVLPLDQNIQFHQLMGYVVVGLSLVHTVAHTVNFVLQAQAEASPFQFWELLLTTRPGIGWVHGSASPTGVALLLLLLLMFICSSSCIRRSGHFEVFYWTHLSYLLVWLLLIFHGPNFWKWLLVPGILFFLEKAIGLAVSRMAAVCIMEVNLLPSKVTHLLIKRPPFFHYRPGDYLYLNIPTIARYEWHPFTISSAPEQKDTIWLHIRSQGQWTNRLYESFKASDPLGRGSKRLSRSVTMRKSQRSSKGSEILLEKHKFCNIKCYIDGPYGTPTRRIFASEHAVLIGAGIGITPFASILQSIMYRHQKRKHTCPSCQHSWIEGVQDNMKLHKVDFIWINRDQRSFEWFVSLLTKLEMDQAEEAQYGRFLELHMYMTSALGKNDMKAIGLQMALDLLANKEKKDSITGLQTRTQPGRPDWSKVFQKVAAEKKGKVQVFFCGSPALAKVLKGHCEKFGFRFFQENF

[11] = compound effects on lung adenocarcinoma cell viability – A549, calcein-AM fluorescence, 48 h, basal, profiling panel (AID 1162); settings: higher = more signal; also: test concentration not given here
[12] = compound effects on differentiated 3T3-L1 adipocyte viability – cell-based, 3T3-L1 adipocytes, calcein-AM fluorescence, 48 h, basal, profiling panel (AID 1163); settings: 3T3-L1 adipocytes viability, higher = more signal; also: test concentration not given here
[13] = compound effects on hepatocellular carcinoma cell viability – HepG2, calcein-AM fluorescence, 48 h, basal, profiling panel (AID 1164); settings: higher = more signal; also: test concentration not given here
[14] = compound effects on multiple myeloma cell viability – MM1S, calcein-AM fluorescence, 48 h, basal, profiling panel (AID 1165); settings: higher = more signal;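 also: viability of MM1S multiple myeloma cells under basal unstimulated conditions; test concentration not given here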
[15] = calcein-AM signal in unstimulated myeloma cells – cell-based, calcein-AM fluorescence, 48 h, PK04 Diversity Set, profiling panel (AID 1166); settings: RPMI8226 myeloma viability, higher = more signal;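 also: cells grown under basal conditions without added stimulus; test concentration not given here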
[16] = JC-1 mitochondrial signal, unstimulated HepG2 cells – cell-based, JC-1 fluorescence, 24 h, 100 nL compound, profiling panel (AID 1167); settings: HepG2 mitochondrial potential, higher = more signal; also: test concentration not given here
[17] = JC-1 mitochondrial signal, unstimulated adipocytes – cell-based, JC-1 fluorescence, 3T3-L1 adipocytes, 24 h, 100 nL compound, profiling panel (AID 1168); settings: JC-1 mitochondrial fluorescence, higher = more signal, called active from +8 up or from −8 down; also: test concentration not given here
[18] = JC-1 mitochondrial signal, unstimulated myeloma cells – cell-based, JC-1 fluorescence, RPMI8226, 24 h, 100 nL compound, profiling panel (AID 1169); settings: JC-1 mitochondrial potential fluorescence, higher = more signal; also: test concentration not given here
[19] = JC-1 mitochondrial signal, unstimulated MM1S myeloma – cell-based, JC-1 fluorescence, 24 h, 100 nL compound, profiling panel (AID 1170); settings: MM1S mitochondrial potential, higher = more signal; also: test concentration not given here
[20] = resazurin metabolic signal in A549 cells – cell-based, resazurin fluorescence, 24 h, PK04 Diversity Set, profiling panel (AID 1171); settings: A549 viability, higher = more signal, called active from +8 up or from −8 down; also: test concentration not given here

Row | Structure (SMILES) | z-score [1] | composite z-score [2] | z-score [3] | z-score [4] | z-score [5] | z-score [6] | z-score [7] | z-score [8] | z-score [9] | z-score [10] | z-score [11] | z-score [12] | z-score [13] | z-score [14] | z-score [15] | z-score [16] | z-score [17] | z-score [18] | z-score [19] | z-score [20]
1 | CC1(C)C(=O)C(c2ccccc2)=C2CN3C(=O)N(CCc4ccccc4)C(=O)C3(Cc3ccc(F)cc3)C=C21 (stereo not given) | -2.48 (inactive) | 0.595 | 2.94 (inactive) | 0.371 (inactive) | 1.8 (inactive) | 0.765 (inactive) | -0.16 | -0.952 (inactive) | -4.15 (inactive) | -3.9 | -0.767 | 0.366 | 0.184 | -1.24 | -1.81 | 0.39 | -1.91 (inactive) | -0.733 | -0.59 | -0.745 (inactive)
2 | COC(=O)[C@@]1(Cc2ccc(OC)cc2)[C@H]2c3cc(C(=O)N4CCCC4)n(Cc4ccc(S(C)(=O)=O)cc4)c3C[C@H]2CN1C(=O)c1ccccc1 | -1.08 (inactive) | 0.315 | 2.29 (inactive) | 0.326 (inactive) | 0.6 (inactive) | 0.617 (inactive) | -0.688 | 0.385 (inactive) | -0.389 (inactive) | -1.7 | -0.112 | 0.842 | 0.47 | 0.137 | -0.403 | 2.63 | -0.606 (inactive) | -0.7 | -1.15 | 0.105 (inactive)
3 | Cc1nc2cc(Br)ccc2c(=O)n1Cc1cccc(O)c1 | 0.685 (inactive) | -0.216 | 0.73 (inactive) | 0.368 (inactive) | 0.136 (inactive) | 0.377 (inactive) | -0.257 | -0.763 (inactive) | -0.191 (inactive) | -0.302 | -0.508 | -0.396 | 0.454 | -0.301 | 0.244 | -0.0434 | 1.62 (inactive) | -0.536 | -0.432 | 0.246 (inactive)
4 | CCCCC(=C=CC[C@H](O)c1ccc(OCCO)cc1)C[C@H](O)COCc1ccccc1 | -0.088 (inactive) | -0.235 | 18.2 (active) | 3.18 (inactive) | 0.871 (inactive) | 1.02 (inactive) | -0.881 | -0.751 (inactive) | -0.446 (inactive) | -2.05 | 0.218 | 0.516 | 0.528 | -3.3 | -0.565 | -0.399 | -0.379 (inactive) | -0.0821 | -0.244 | 0.449 (inactive)
5 | COC(=O)C1=CC(CCCO)=CC(c2ccc(CN3CCCC3)cc2)N(Cc2cc3c(cc2Br)OCO3)C=C1C(=O)OC (stereo not given) | 0.235 (inactive) | 0.744 | 0.903 (inactive) | 0.408 (inactive) | 1.23 (inactive) | 0.082 (inactive) | 0.158 | 1.64 (inactive) | -0.638 (inactive) | 0.399 | -0.392 | 0.151 | 0.0308 | 0.0875 | 0.046 | 0.516 | -0.251 (inactive) | 0.144 | -0.0408 | 0.652 (inactive)
6 | COc1ccc(C#Cc2ccc3c(c2)[C@]2(C(=O)N3)[C@H](c3ccc(OCCO)cc3)N3[C@H](c4ccccc4)[C@H](c4ccccc4)OC(=O)[C@H]3[C@@H]2C(=O)N2CCc3cc(OC)c(OC)cc3C2)cc1 | -0.433 (inactive) | -0.261 | 3.24 (inactive) | 2.77 (inactive) | 1.15 (inactive) | 1.1 (inactive) | -0.298 | 0.661 (inactive) | 0.621 (inactive) | 0.27 | 0.0926 | 0.485 | 0.477 | -1.25 | 0.343 | 0.37 | 3.73 (inactive) | -1.23 | -1.49 | -0.0906 (inactive)
7 | COc1ccc(C(=O)Nc2cccc(CN3C(=O)[C@]4(O[C@H](CCn5cc([C@H](O)c6ccccc6)nn5)[C@@H]([Si](C)(C)c5ccc(OC)cc5)[C@@H]4C)c4ccccc43)c2)cc1 | 0.959 (inactive) | 0.051 | 1.23 (inactive) | 0.0918 (inactive) | 1.82 (inactive) | -0.209 (inactive) | 0.871 | -0.498 (inactive) | 0.245 (inactive) | -0.305 | -1.17 | 0.408 | -2.1 | -3.03 | -2.99 | 2.27 | -0.386 (inactive) | -0.989 | -1.12 | -2.56 (inactive)
8 | CN1C(=O)C2C=CC(C(O)c3cc(C(F)(F)F)cc(C(F)(F)F)c3)N(NC(=O)OC(C)(C)C)C2C1=O (stereo not given) | -1.13 (inactive) | 0.363 | -0.0698 (inactive) | 0.118 (inactive) | -0.548 (inactive) | 1.2 (inactive) | -0.636 | -0.694 (inactive) | -1.47 (inactive) | 1.5 | -1.29 | -0.122 | -0.938 | 0.319 | -1.06 | -1.28 | 1.03 (inactive) | 0.191 | 0.546 | 1.14 (inactive)
9 | COc1cc(NN2C(C(O)c3ccccc3)C=CC3C(=O)N(C)C(=O)C32)cc(OC)c1OC (stereo not given) | -1.05 (inactive) | 0.0455 | 0.758 (inactive) | 0.34 (inactive) | 1.21 (inactive) | -0.447 (inactive) | 1.44 | -3.07 (inactive) | -5.77 (inactive) | -6.19 | -0.209 | 0.68 | -0.131 | -1.34 | -0.589 | -0.944 | 0.215 (inactive) | -0.413 | -1.54 | -1.52 (inactive)
